Laboratory results published in PubChem BioAssay AID687043 (Milwaukee Institute for Drug Discovery, 2013).
The campaign covered roughly 16,000 compounds. About 250 (1.6%) were called active. The full list was thinned out, with actives kept by preference. Values without a mark were called inactive.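 Rule for the calls: active = inhibition above the average over every tested compound plus 3 SD (cut at about 40% in these data); inactive = the rest.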

test system: Hepatitis C virus NS3 helicase; assay: HCV NS3 helicase inhibitors, primary screen, biochemical, fluorescence polarization, ChemBridge library (AID 687043); settings: NS3h Cy5-dT15 DNA binding, at 100 µM, active compounds read high

| Compound | inhibition |
| --- | --- |
| COc1ccc(N2C(=O)C=CC2=O)c([N+](=O)[O-])c1 | 97.8% (active) |
| CCOC(=O)c1c(-c2ccc(C)cc2C)csc1NC(=S)NC(=O)c1ccccc1 | 3.9% |
| Cc1ccc(N2C(=O)NC(=O)/C(=C\c3ccc(I)cc3)C2=O)cc1 | 12.1% |
| Cc1c(C=O)c(=O)oc2c3c4c(cc12)CCCN4CCC3 | 1.3% |
| COc1ccc(C2C=C(Nc3ccccc3)C(=O)N2c2ccccc2)c(OC)c1 (configuration not stated) | -9.5% |
| Cc1ccc(N2C(=O)CC(NCCc3ccccc3F)C2=O)cc1 (configuration not stated) | 8.2% |
| COc1ccc(OC)c(C=NN2CCN(Cc3ccc(C)cc3C)CC2)c1 | 11.9% |
| COc1ccc(N=Cc2sccc2C)c([N+](=O)[O-])c1 | 4.3% |
| O=C(Nc1ccc(Oc2ccccc2)cc1)c1ccco1 | 12% |
| Cc1cc(I)ccc1NC(=O)COc1ccc(Br)cc1 | 8% |
| N#Cc1c(N)nc2sc(C(=O)Nc3ccccc3)c(N)c2c1-c1ccco1 | 65.7% (active) |
| C=CCN1C(=O)/C(=C\c2cc(OC)c(O)c([N+](=O)[O-])c2)C(=O)NC1=S | 81.2% (active) |
| CCN(CC)c1ccc(C=C2C(=O)N(C)C(=O)N(C)C2=O)c(O)c1 | 120% (active) |
| COc1ccc(C2=N/C(=C/c3ccccc3OC)C(=O)N2c2ccccc2)cc1 | 8.2% |
| O=[N+]([O-])c1ccc2c(c1)S(=O)(=O)N=C2Nc1cccnc1 | -7.4% |
| Cc1ccc(NC(=O)c2ccc3c(c2)OCCO3)c([N+](=O)[O-])c1 | 20.8% |
| CC(=O)n1nc(C)c2c(-c3ccccc3)c3cc(Br)ccc3nc21 | 0.3% |
| COc1ccc(-c2nc3cc(NC(=O)C(C)C)ccc3o2)cc1OC | -6.3% |
| COc1cc(C=C2C(=O)NC(=O)NC2=O)ccc1OCCOc1ccc([N+](=O)[O-])cc1 | 52.6% (active) |
| COc1cc(/C=C2/C(=O)NC(=O)N(c3ccc(C)cc3)C2=O)ccc1OCCOc1ccc([N+](=O)[O-])cc1 | 20.3% |
| COc1ccc(CC(=O)Nc2cc(NC(=O)Cc3ccc(OC)cc3)cc(C(=O)NC(C)(C)C)c2)cc1 | 8.2% |
| COc1cc(/C=C2/SC(=S)NC2=O)ccc1OCCOCCOc1ccc(C)cc1 | 18.6% |
| CCOc1ccccc1NC(=O)c1ccc(CN2CCOCC2)cc1 | 6.1% |

| Compound | inhibition |
| --- | --- |
| O=C(NC(=S)Nc1ccc(-c2nc3cc(Cl)ccc3o2)cc1)c1ccco1 | 124% (active) |
| CCOC(=O)c1cc2n(n1)C(C(F)(F)F)CC(c1ccco1)N2 (configuration not stated) | 1.4% |
| Cc1nc2c([N+](=O)[O-])cc(Br)cc2c(=O)[nH]1 | -12.6% |
| O=C(NCCc1c[nH]c2ccccc12)c1cccs1 | 8.2% |
| CC(C)C(=O)Nc1ccc2c3c(cccc13)CC2 | 0.3% |
| CCCOC(=O)Cc1c(O)c2ccccc2[nH]c1=O | -1.3% |
| O=C(Nc1cc(C(F)(F)F)ccc1Cl)C1CC(=O)N(c2ccc(Br)cc2)C1 (configuration not stated) | 2.2% |
| N#Cc1c(SCC(=O)c2ccc(Cl)cc2)nc2c(c1-c1ccco1)CCCC2 | -2.3% |
| COc1ccc(/C=C2\C(=O)NC(=S)N(c3ccc(Br)cc3)C2=O)cc1 | 5.9% |
| COc1ccc(Br)cc1/C=C1/SC(=S)N(c2cccc(C(F)(F)F)c2)C1=O | 11.5% |
| CCOc1ccc(C2(Cc3ccccc3)C(=O)c3ccccc3C2=O)cc1 | 5.5% |
| CCOC(=O)c1ccc(NC(=O)c2ccccc2OC)cc1 | 17.7% |
| O=c1oc(-c2ccco2)nc2ccc(Cl)cc12 | -3.4% |
| FC(F)(F)c1cc(/C=C/c2ccccc2)n[nH]1 | 10.2% |
| CC(=O)Oc1ccccc1-c1nc2s/c(=C/c3ccco3)c(=O)n2n1 | 6.7% |
| Cc1cccc(N(CC(=O)O)S(C)(=O)=O)c1 | 4.5% |
| O=C1NN(c2ccccc2)C(=O)/C1=C/c1c(Cl)cccc1Cl | 8.3% |
| Cc1cc(=O)oc2ccc(OCC(=O)O)cc12 | -3.9% |
| COc1cccc(C2C(C(=O)Nc3ccccc3)=C(C)N=c3s/c(=C\c4ccncc4)c(=O)n32)c1 (configuration not stated) | 2.2% |
| COc1ccc2oc(=O)c(-c3ccc(I)cc3)cc2c1 | 1.3% |
| Cc1ccc(/C=C/C(=O)Nc2cccc([N+](=O)[O-])c2)o1 | 6.1% |
| COc1ccc(/C=c2\sc3n(c2=O)C(c2ccc(OC)cc2)C(C(=O)OC(C)C)=C(C)N=3)cc1 (configuration not stated) | -0.7% |
| O=C(/C=C/c1cc(Br)cs1)Nc1cccc(C(F)(F)F)c1 | 14.4% |

| Compound | inhibition |
| --- | --- |
| CCN1C(=O)C(=Cc2ccc(O)cc2)C(=O)NC1=S | 65.4% (active) |
| CCOc1cc(/C=c2\sc3nc4ccccc4n3c2=O)ccc1OC(C)c1ccccc1 (configuration not stated) | 2.5% |
| Cc1ccc(N2C(=O)CC(NCc3ccc(F)cc3)C2=O)cc1 (configuration not stated) | 5% |
| O=C1c2ccc(C(c3ccc4c(c3)C(=O)N(c3ccccc3)C4=O)(C(F)(F)F)C(F)(F)F)cc2C(=O)N1c1ccccc1 | 8.7% |
| Cc1ccc(C(=O)N/C(=C/c2cccc3ccccc23)C(=O)N2CCCC2)cc1 | -0.3% |
| CCOc1cccc2c1N(C(=O)c1ccc(OC)cc1)C(C)(C)C(=S)C2=C1SC(C(=O)OC)=C(C(=O)OC)S1 | 0.9% |
| Cc1cccc(OCCOc2ccc(Cl)cc2/C=C2/SC(=S)N(C)C2=O)c1 | 23.2% |
| O=C1C2ON(c3ccccc3)C(c3ccc(Br)cc3)C2C(=O)N1c1ccccc1C(F)(F)F (configuration not stated) | 13.4% |
| CCOC(=O)c1ccc(N2NC(=O)/C(=C/c3ccc(O)cc3)C2=O)cc1 | 5.1% |
| O=C(CCc1ccccc1)N1N=C(c2cccc([N+](=O)[O-])c2)CC1(O)C(F)(F)F (configuration not stated) | 8.7% |
| O=C(COc1ccc(Br)cc1)Nc1cccc(C(F)(F)F)c1 | 3.2% |
| Cc1ccc(S(=O)(=O)Nc2cc(-c3ccc(F)cc3)[nH]n2)cc1 | -6.5% |
| Cc1ccnc(SC2CC(=O)N(c3ccccc3)C2=O)n1 (configuration not stated) | 1.2% |
| Cn1c(=O)c2c(nc(Sc3ncn[nH]3)n2C)n(C)c1=O | -6.5% |
| O=C(COc1ccccc1)Nc1ccc(NC(=O)COc2ccccc2)cc1 | 2.2% |
| O=C(NC(c1ccccc1)c1ccccc1)c1ccc([N+](=O)[O-])cc1Cl | 14.7% |
| O=C(NC1C2CC3CC(C2)CC1C3)c1cccc(I)c1 (configuration not stated) | 15.2% |
| COc1ccc(-c2nc3sc(-c4ccc(OC)cc4)nc3s2)cc1 | 6% |
| O=C1N=C(N2CCCC2)S/C1=C\c1cccc(Br)c1 | 9.8% |
| CCOC(=O)C1=C(C)N=c2s/c(=C\c3ccc(F)cc3)c(=O)n2C1c1cccc(OC)c1 (configuration not stated) | 10% |
| COc1ccc(C2CC(=O)C3=C(C2)Nc2ccccc2NC3c2ccc(SC)cc2)cc1 (configuration not stated) | 11% |
| Cc1ccc(N2C(=O)/C(=C/c3ccc(Oc4ccc([N+](=O)[O-])cn4)cc3)C(=O)NC2=S)cc1 | 25.1% |
| COc1ccccc1CNC(=O)C1CC(=O)N(c2ccc(F)cc2)C1 (configuration not stated) | 1.7% |

| Compound | inhibition |
| --- | --- |
| O=C(c1cnn2c(C(F)(F)F)cc(-c3cccs3)nc12)N1CCCc2ccccc21 | 14.1% |
| CCOC(=O)c1c(CN(CCO)CCO)n(C)c2c1cc(OC(C)=O)c1c2c(-c2ccccc2)nn1-c1ccccc1 | -6.5% |
| O=S(=O)(Nc1ccc(O)c(-c2c(O)ccc3ccccc23)c1)c1cc(Cl)ccc1Cl | 4.2% |
| CC1=C(C(=O)OCC2CCCO2)C(c2cccc(C(F)(F)F)c2)C2=C(CCCC2=O)N1 (configuration not stated) | -1.6% |
| N/C(=N/OC(=O)c1ccccc1F)c1ccc(Br)cc1 | -3.4% |
| COC(=O)C1=C(C)NC2=C(C(=O)CC(c3ccc(OC)c(OC)c3)C2)C1c1ccc(OC)c(OC)c1 (configuration not stated) | 7.3% |
| CS(=O)(=O)N1CCN(C(=O)Cc2ccccc2)CC1 | 7.7% |
| CC(C)Nc1nc(-c2ccc(Cl)cc2)nc2ccccc12 | 19.8% |
| O=C(NCc1ccco1)/C(=C/c1cccc(Oc2ccccc2)c1)NC(=O)c1ccccc1 | 9.7% |
| CCOC(=O)C1=C(C)N=c2s/c(=C\c3ccc(C)o3)c(=O)n2C1c1cccc(OC)c1 (configuration not stated) | 20.2% |
| CC(=O)Nc1c(C)cc(C2(c3cc(C)c(NC(C)=O)c(C)c3)CCCCC2)cc1C | 2.3% |
| CCOc1ccc(NC(=O)C2=C(C)NC(=S)NC2c2c(OC)ccc3ccccc23)cc1 (configuration not stated) | 6.9% |
| O=C(NC(Cc1ccc(O)cc1)C(=O)O)/C(=C/c1ccccc1)NC(=O)c1ccccc1 (configuration not stated) | -11.5% |
| O=C(Nc1ccc(Cl)cc1)/C(=C\c1cccc([N+](=O)[O-])c1)NC(=O)c1cccs1 | 0.7% |
| Cc1cccc(N2C(=O)S/C(=C/c3ccc(N(C)C)cc3)C2=O)c1 | 15.9% |
| FC(F)(F)c1ccc(/C=N\N2CCN(Cc3cccc4ccccc34)CC2)cc1 | 3.6% |
| COC(=O)C1=C(C)NC2=C(C(=O)c3ccccc32)C1c1ccc(OCc2ccc(F)cc2)c(OC)c1 (configuration not stated) | -0.7% |
| Cc1oc2cc(Br)c(O)cc2c1C(=O)OC(C)C | 9.4% |
| C=C(C)COc1ccc2oc(C)c(C(=O)OC)c2c1 | 12.1% |
| Cc1ccc(/C=N\NC(=O)c2cccnc2)o1 | 1.6% |
| Cc1cc(/C=C2\C(=O)NC(=O)N(c3ccc4c(c3)OCO4)C2=O)c(C)n1-c1ccc(F)cc1 | 14.5% |
| COc1ccccc1N1CCN(S(=O)(=O)c2ccc(SC)cc2)CC1 | -1.6% |
| CCN(CC)c1ccc(/C=C2\C(=O)NC(=O)N(c3ccc(OC)cc3)C2=O)c(OC)c1 | -5.2% |
